Measurements from PubChem BioAssay.
Values joined by “and” are separate entries in the source; they are usually repeats but may differ in a detail not shown here. Equal entries are not always repeated. Active and inactive are the calls of the source. Unless noted, the rule behind the calls is not given here.

Tests used:
[1] = compound effects on lung adenocarcinoma cell viability – A549, calcein-AM fluorescence, 48 h, basal, profiling panel (AID 1162); details: higher = more signal; note: test concentration not given here
[2] = compound effects on differentiated 3T3-L1 adipocyte viability – cell-based, 3T3-L1 adipocytes, calcein-AM fluorescence, 48 h, basal, profiling panel (AID 1163); details: 3T3-L1 adipocytes viability, higher = more signal; note: test concentration not given here
[3] = compound effects on hepatocellular carcinoma cell viability – HepG2, calcein-AM fluorescence, 48 h, basal, profiling panel (AID 1164); details: higher = more signal; note: test concentration not given here
[4] = compound effects on multiple myeloma cell viability – MM1S, calcein-AM fluorescence, 48 h, basal, profiling panel (AID 1165); details: higher = more signal;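 note: viability of MM1S multiple myeloma cells under basal unstimulated conditions; test concentration not given here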
[5] = calcein-AM signal in unstimulated myeloma cells – cell-based, calcein-AM fluorescence, 48 h, PK04 Diversity Set, profiling panel (AID 1166); details: RPMI8226 myeloma viability, higher = more signal;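 note: cells grown under basal conditions without added stimulus; test concentration not given here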
[6] = JC-1 mitochondrial signal, unstimulated HepG2 cells – cell-based, JC-1 fluorescence, 24 h, 100 nL compound, profiling panel (AID 1167); details: HepG2 mitochondrial potential, higher = more signal; note: test concentration not given here
[7] = JC-1 mitochondrial signal, unstimulated adipocytes – cell-based, JC-1 fluorescence, 3T3-L1 adipocytes, 24 h, 100 nL compound, profiling panel (AID 1168); details: JC-1 mitochondrial fluorescence, higher = more signal, called active from +8 up or from −8 down; note: test concentration not given here
[8] = JC-1 mitochondrial signal, unstimulated myeloma cells – cell-based, JC-1 fluorescence, RPMI8226, 24 h, 100 nL compound, profiling panel (AID 1169); details: JC-1 mitochondrial potential fluorescence, higher = more signal; note: test concentration not given here
[9] = JC-1 mitochondrial signal, unstimulated MM1S myeloma – cell-based, JC-1 fluorescence, 24 h, 100 nL compound, profiling panel (AID 1170); details: MM1S mitochondrial potential, higher = more signal; note: test concentration not given here
[10] = resazurin metabolic signal in A549 cells – cell-based, resazurin fluorescence, 24 h, PK04 Diversity Set, profiling panel (AID 1171); details: A549 viability, higher = more signal, called active from +8 up or from −8 down; note: test concentration not given here
[11] = resazurin metabolic signal in HepG2 cells – cell-based, resazurin fluorescence, 24 h, PK04 Diversity Set, profiling panel (AID 1172); details: HepG2 viability, higher = more signal; note: test concentration not given here
[12] = budding yeast growth changes without added modifier – OD600, strain BY4716, 24 h, basal condition, primary screen (AID 1173); details: S. cerevisiae BY4716 growth, OD600, 24 h; higher = more signal, called active from +8 up or from −8 down
[13] = viability profiling in MM1S myeloma cells – cell-based, resazurin fluorescence, basal, 24 h, PK04 Diversity Set, profiling panel (AID 1174); details: higher = more signal, called active from +8 up or from −8 down; note: test concentration not given here
[14] = molecular target: Dihydroorotate dehydrogenase (quinone), mitochondrial (Plasmodium falciparum (isolate 3D7)) (UniProt Q08210); assay: inhibition of P. falciparum DHODH – biochemical, C-terminal His tag, absorbance 600 nm, primary screen (AID 1175); details: PfDHODH enzyme, DCIP absorbance 600 nm; higher = more signal, called active from +8 up or from −8 down;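 note: recombinant parasite enzyme with a five histidine tag at its C terminus; test concentration not given here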
Sequence of Dihydroorotate dehydrogenase (quinone), mitochondrial (Plasmodium falciparum (isolate 3D7)) (Q08210 whole entry, looked up): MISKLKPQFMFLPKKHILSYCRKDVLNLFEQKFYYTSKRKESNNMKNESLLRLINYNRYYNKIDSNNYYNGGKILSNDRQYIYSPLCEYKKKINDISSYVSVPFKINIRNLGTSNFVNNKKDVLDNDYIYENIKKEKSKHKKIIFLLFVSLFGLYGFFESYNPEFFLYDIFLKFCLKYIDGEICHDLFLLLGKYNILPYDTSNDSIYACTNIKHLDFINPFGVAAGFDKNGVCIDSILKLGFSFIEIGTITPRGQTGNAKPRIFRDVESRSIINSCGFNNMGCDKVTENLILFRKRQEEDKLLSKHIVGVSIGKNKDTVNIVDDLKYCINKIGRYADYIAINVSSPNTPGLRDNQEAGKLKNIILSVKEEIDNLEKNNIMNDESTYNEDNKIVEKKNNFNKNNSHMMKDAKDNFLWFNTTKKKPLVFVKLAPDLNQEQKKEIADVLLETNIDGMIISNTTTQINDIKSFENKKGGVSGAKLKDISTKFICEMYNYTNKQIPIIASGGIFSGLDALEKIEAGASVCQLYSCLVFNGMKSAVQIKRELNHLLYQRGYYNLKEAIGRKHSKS

[15] = inhibition of PAO1 biofilm formation – strain PAO1, LB-PBS medium, absorbance 600 nm, primary screen (AID 1176); note: test concentration not given here; details: P. aeruginosa PAO1 growth/biofilm, A600, 12 h; higher = more signal
[16] = growth modulation of vineyard yeast isolate – strain RM11-1a, OD600, basal, 24 h, primary screen (AID 1177);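 note: cultures grown under basal conditions with no added stressor; test concentration not given here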; details: S. cerevisiae RM11-1a growth, OD600, 24 h; higher = more signal, called active from +8 up or from −8 down
[17] = growth of efflux-deficient E. coli DRC39 – strain DRC39, OD650, 24 h, E. coli filamentation inducers, primary screen (AID 1178);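 note: growth measured as culture turbidity by optical density at 650 nm; test concentration not given here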; details: E. coli DRC39 acrAB, higher = more signal, called active from +8 up or from −8 down
[18] = growth of efflux-deficient E. coli DRC39 – strain DRC39, OD650, 48 h, E. coli filamentation inducers, primary screen (AID 1179);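 note: screen aims at cell division blockers that make cells filament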; details: E. coli DRC39 delta-acrAB growth, higher = more signal, called active from +8 up or from −8 down
[19] = viability profiling in RPMI8226 myeloma cells – cell-based, resazurin fluorescence, basal, 24 h, PK04 Diversity Set, profiling panel (AID 1180); details: higher = more signal;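 note: RPMI8826 multiple myeloma cell line at 5000 cells per well; test concentration not given here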
[20] = molecular target: E3 ubiquitin-protein ligase XIAP (Homo sapiens) (UniProt P98170); assay: small molecules binding XIAP protein – biophysical, small-molecule microarray, fluorescence 635 nm, primary screen (AID 1181); details: higher = more signal;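 note: score merges 667 nm emission and signal to noise over triplicate slides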
Sequence of E3 ubiquitin-protein ligase XIAP (Homo sapiens) (P98170 whole entry, looked up): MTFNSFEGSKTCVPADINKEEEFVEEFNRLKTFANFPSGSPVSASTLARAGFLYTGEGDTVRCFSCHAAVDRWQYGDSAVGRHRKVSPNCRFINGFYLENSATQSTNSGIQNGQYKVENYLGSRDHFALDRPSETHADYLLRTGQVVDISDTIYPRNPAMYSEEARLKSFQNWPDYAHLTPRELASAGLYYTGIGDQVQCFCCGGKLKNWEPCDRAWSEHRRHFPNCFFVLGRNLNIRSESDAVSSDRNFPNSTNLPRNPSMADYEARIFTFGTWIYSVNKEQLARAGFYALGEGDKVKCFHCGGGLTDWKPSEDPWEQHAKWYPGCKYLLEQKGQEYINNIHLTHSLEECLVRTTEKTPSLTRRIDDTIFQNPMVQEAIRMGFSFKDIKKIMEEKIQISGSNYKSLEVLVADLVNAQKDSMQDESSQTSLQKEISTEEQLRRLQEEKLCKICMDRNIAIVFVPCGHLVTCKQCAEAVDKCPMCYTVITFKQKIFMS

SMILES | z-score [1] | z-score [2] | z-score [3] | z-score [4] | z-score [5] | z-score [6] | z-score [7] | z-score [8] | z-score [9] | z-score [10] | z-score [11] | z-score [12] | z-score [13] | composite z-score [14] | z-score [15] | z-score [16] | z-score [17] | z-score [18] | z-score [19] | composite z-score [20]
COC(=O)c1c2oc(c1C(=O)OC)C(=O)N[C@@H](Cc1ccccc1)Cn1cc(nn1)C1(CCCCC1)NC(=O)N[C@H](CO)CC2 | 2.13 and 1.06 | -0.29 and 0.184 | 0.893 and 0.0236 | 0.434 and -0.392 | 1.51 and -1.13 | 1.09 and 4.63 | 0.354 (inactive) and -0.852 (inactive) | -0.0874 and -0.0745 | 0.559 and -0.594 | 0.976 (inactive) and 1.37 (inactive) | 1.61 and 1.46 | -4.6 (inactive) and 0.628 (inactive) | 0.74 (inactive) and 2.29 (inactive) | 0.338 (inactive) and 0.282 (inactive) | 1.33 (inactive) and 0.997 (inactive) | -0.0882 (inactive) and -0.376 (inactive) | 1.89 (inactive) and 0.153 (inactive) | 1.56 (inactive) and 0.279 (inactive) | 0.688 and 2.64 | 0.065 and -0.0187
COC(=O)C1=C(C)N(Cc2ccccc2)[C@]23O[C@](C(=O)OC)(C(=O)N2[C@@H]1c1ccccc1)[C@@H](c1ccccc1)[C@@H]3C(=O)c1ccccc1 | 0.668 and 0.418 | 1.64 and 0.204 | 0.344 and 0.832 | 0.54 and 0.391 | -0.0139 and 0.294 | 2.68 and 2.31 | 1.13 (inactive) and 0.417 (inactive) | 0.535 and -0.253 | -0.00272 and 0.667 | 0.266 (inactive) and 1.05 (inactive) | 1.07 and 0.475 | -1.84 (inactive) and -0.926 (inactive) | 0.876 (inactive) and 0.459 (inactive) | 0.78 (inactive) and 0.324 (inactive) | -0.0933 (inactive) | -1.37 (inactive) and -0.224 (inactive) | -0.603 (inactive) and 0.788 (inactive) | -0.263 (inactive) and 0.547 (inactive) | 0.56 and 0.48 | -0.209 and 0.0264
CON(C)C(=O)c1nnc2c3ccccc3n(S(=O)(=O)c3ccc(C)cc3)c2n1 | 0.318 and 1.25 | 0.495 and -0.447 | -1.33 and -0.298 | 0.14 and 0.0315 | 0.496 and -0.588 | -1.61 and -1.52 | -0.301 (inactive) and -0.0202 (inactive) | 0.218 and 0.4 | -0.436 and -0.72 | 0.617 (inactive) and -0.146 (inactive) | -0.311 and -0.466 | -0.148 (inactive) and -0.378 (inactive) | -0.125 (inactive) and -0.498 (inactive) | 0.354 (inactive) and -0.588 (inactive) | -0.446 (inactive) and 0.757 (inactive) | -0.469 (inactive) and -0.226 (inactive) | -0.339 (inactive) and 0.046 (inactive) | -0.512 (inactive) and -0.404 (inactive) | -0.691 and -0.232 | -0.146 and 0.687
CC(C)OC(=O)C=C1C[C@@H](c2cccc(C(F)(F)F)c2)O[C@@H](c2cccc(C(F)(F)F)c2)O1 | 0.133 and 0.343 | -0.425 and 0.279 | 0.957 and 0.258 | -0.499 and -1 | -0.195 and -0.167 | -0.447 and 0.606 | 0.297 (inactive) and 0.121 (inactive) | -0.897 and -0.238 | -3.24 and -1.09 | 0.308 (inactive) and 1 (inactive) | -0.115 and 0.0158 | 0.308 (inactive) and 0.626 (inactive) | -1.7 (inactive) and 0.108 (inactive) | -2.02 (inactive) and -2.59 (inactive) | 0.834 (inactive) and 0.269 (inactive) | 0.69 (inactive) and -0.0601 (inactive) | -0.169 (inactive) and -0.948 (inactive) | 1.04 (inactive) and 0.509 (inactive) | -0.899 and 0.393 | -0.195 and 0.163
CO[C@H]1COC(=O)CC=C[C@@H](C)COC(=O)[C@@H](OCc2ccccc2)C=C[C@@H]1C | 0.497 | 0.146 | 0.835 | 0.301 | 0.608 | 0.952 | -0.0508 (inactive) | -0.442 | -0.414 | -0.34 (inactive) | 0.537 | -1.93 (inactive) | 0.155 (inactive) | -0.825 (inactive) | -0.72 (inactive) | -0.78 (inactive) | 0.84 (inactive) | 0.929 (inactive) | 0.142 | -0.245
C=C[C@H](C)[C@H](O)c1ccc(O)c2ccccc12 | 0.0619 and 0.429 | 0.114 and -0.0793 | -0.461 and 0.756 | -2.53 and -2.69 | -0.233 and -0.17 | -1.28 and -0.0285 | -0.193 (inactive) and 1.11 (inactive) | -1.01 and 0.71 | -1.76 and 0.307 | -0.52 (inactive) and -0.539 (inactive) | 0.26 and 0.0956 | -8.01 (active) and -8.42 (active) | -0.709 (inactive) and -0.107 (inactive) | -1.87 (inactive) and -1.49 (inactive) | 1.32 (inactive) and 1.45 (inactive) | -1.6 (inactive) and -2.52 (inactive) | 1.06 (inactive) and 1.82 (inactive) | 1.31 (inactive) and 1.91 (inactive) | -0.54 and 0.1 | -0.0659 and 0.116
C=CCN(C(=O)C(c1cccs1)N(CCOCCO)C(=O)/C=C\C(=O)O)C(C)(C)C (stereo not given) | 1.01 and 1.61 | -0.515 and -0.161 | 1.25 and 0.41 | 1.62 and 0.903 | 0.116 and 0.954 | 1.07 and 0.991 | 1.16 (inactive) and 0.0544 (inactive) | 0.28 and -0.0177 | 0.987 and 0.588 | 0.111 (inactive) and -0.422 (inactive) | -0.403 and -0.304 | -0.655 (inactive) and -0.25 (inactive) | -0.102 (inactive) and 0.0032 (inactive) | -2.84 (inactive) and -0.333 (inactive) | -0.497 (inactive) | 0.432 (inactive) and 0.467 (inactive) | 1.15 (inactive) and 1.46 (inactive) | 1.61 (inactive) and 1.68 (inactive) | -0.0043 and -0.146 | 0.0428 and 0.704
